Results on seven molecules are retold here after PubChem BioAssay (NCI).

The panel holds about 83,000 compounds, 20% with a hit somewhere; the sample as a whole holds those more often.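 Treatment: one concentration, 48 hours, 96-well format. Scoring: percent growth, with anything below 10 considered active.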 Unmarked numbers belong to inactive results. The source made the active and inactive calls.

Test systems include DU-145 prostate; K-562 leukemia; MALME-3M melanoma; MDA-MB-231 breast; RXF 393 renal; SF-268 CNS; SF-295 CNS; SF-539 CNS; UACC-257 melanoma; M14 melanoma; HCT-15 colon; HT29 colon; SNB-75 CNS; SNB-19 CNS; U251 CNS; PC-3 prostate; SK-MEL-5 melanoma; UACC-62 melanoma; LOX IMVI melanoma; SK-MEL-28 melanoma.
Common to all, as to assay: NCI-60 one-dose screen, 48 h (100 = growth as untreated, 0 = no growth, -100 = all killed)
What all share (details): 10 µM unless noted

Turning to `O=C(CCCSc1nc(-c2ccccc2)cc(-c2ccccc2)n1)NO`, the growth with DU-145 prostate is 13.3%; in the assay on K-562 leukemia it was 6.51% (active); in the assay on MALME-3M melanoma it was 7.62% (active); in the assay on MDA-MB-231 breast it was 19.8%; with RXF 393 renal it was -21.7% (active); with SF-268 CNS, 0.164% (active). In addition, the growth in the assay with SF-295 CNS is 4.39% (active); in the assay on SF-539 CNS, 6.64% (active); in the assay on UACC-257 melanoma it was -2.82% (active); in the assay on M14 melanoma, 5.46% (active); in the assay on HCT-15 colon, 20.4%; in the assay with HT29 colon it was 2.72% (active). Further, the growth is 9.8% (active) in the assay on SNB-75 CNS; 21.6% in the assay on SNB-19 CNS; -13.2% (active) in the assay with U251 CNS; 26.2% in the assay on PC-3 prostate; -17.3% (active) in the assay on SK-MEL-5 melanoma; -20.9% (active) in the assay with UACC-62 melanoma. For the same molecule, the growth with LOX IMVI melanoma was -25.3% (active); with SK-MEL-28 melanoma, 26%.
On to `CN(C)c1ccc(N=Nc2ccc3ccccc3c2)cc1`, for which the growth with DU-145 prostate is 98.9%; with K-562 leukemia, 82.6%; with MALME-3M melanoma it was 101%; in the assay with MDA-MB-231 breast, 69.5%; in the assay on RXF 393 renal it was 97.7%; in the assay with SF-268 CNS it was 87.8%. Moreover, the growth in the assay on SF-295 CNS is 107%; with SF-539 CNS it was 93%; in the assay on UACC-257 melanoma it was 102%; with M14 melanoma, 99.1%; in the assay with HCT-15 colon, 55.5%; with HT29 colon, 78.7%. Besides, the growth in the assay on SNB-75 CNS is 77.4%; in the assay with SNB-19 CNS, 100%; in the assay with U251 CNS it was 76.3%; with PC-3 prostate it was 75.6%; with SK-MEL-5 melanoma, 87.3%; in the assay on UACC-62 melanoma it was 90.8%. Besides, the results for the growth with LOX IMVI melanoma and in the assay with SK-MEL-28 melanoma were 72.6% and 103%, respectively.
Regarding `NC(=S)Cc1ccccc1`, the growth is 104% in the assay with DU-145 prostate; 97.1% with K-562 leukemia; 92.7% in the assay with MALME-3M melanoma; 101% with MDA-MB-231 breast; 116% in the assay on RXF 393 renal; 99.8% with SF-268 CNS. Besides, the growth is 91.9% with SF-295 CNS; 95.5% in the assay on SF-539 CNS; 103% with UACC-257 melanoma; 98.6% in the assay with M14 melanoma; 97.3% with HCT-15 colon; 101% in the assay with HT29 colon. In addition, the growth with SNB-75 CNS is 88%; in the assay on SNB-19 CNS, 98.2%; in the assay on U251 CNS it was 100%; with PC-3 prostate it was 102%; in the assay with SK-MEL-5 melanoma, 100%; with UACC-62 melanoma, 93.9%. Also, the results for the growth in the assay with LOX IMVI melanoma and with SK-MEL-28 melanoma were 0.449% (active) and 105%, respectively.
Consider `Cc1cccc(C[C@H](NC(=O)Nc2ccc(Cl)cc2F)C(=O)N[C@@H]2C(=O)N3C[C@H](OC(=O)CCN(C)C)C[C@H]3C(=O)N3CCCC[C@H]3C(=O)N[C@@H](C)C(=O)N3C[C@H](C)C[C@H]3C(=O)O[C@H]2C)c1`, for which the growth in the assay on DU-145 prostate was 23.7%; with K-562 leukemia, 15.8%; with MALME-3M melanoma it was 27.1%; in the assay on MDA-MB-231 breast, 1.21% (active); in the assay on RXF 393 renal, 18.7%; with SF-268 CNS, 24.8%. Moreover, the growth is 7.95% (active) in the assay with SF-295 CNS; 35.6% in the assay on SF-539 CNS; 16.3% in the assay on UACC-257 melanoma; 16.5% with M14 melanoma; 64.8% in the assay with HCT-15 colon; 5.77% (active) in the assay on HT29 colon. In addition, the growth is 13.5% in the assay on SNB-75 CNS; 21.3% in the assay on SNB-19 CNS; 22.9% with U251 CNS; 16.7% in the assay on PC-3 prostate; 6.65% (active) in the assay on SK-MEL-5 melanoma; 13.4% in the assay on UACC-62 melanoma. Also, the values for the growth in the assay with LOX IMVI melanoma and with SK-MEL-28 melanoma were 23.9% and 25.8%, respectively.
With `COc1ccc2c(c1)c(-c1noc(C(=O)c3cn(C)c4ncc(Br)cc34)n1)cn2C`, the growth in the assay with DU-145 prostate was 50.4%; with K-562 leukemia, 71%; in the assay on MALME-3M melanoma, 28.1%; in the assay with MDA-MB-231 breast, 25.4%; with RXF 393 renal, 27.9%; with SF-268 CNS, 62.8%. The growth with SF-295 CNS was 89%; with SF-539 CNS, 25.7%; in the assay with UACC-257 melanoma, 92.8%; in the assay on M14 melanoma, 91.3%; in the assay with HCT-15 colon, 68.4%; with HT29 colon it was 58%. In addition, the growth was -12.8% (active) with SNB-75 CNS; 78.7% in the assay on SNB-19 CNS; 68.6% in the assay with U251 CNS; 39.7% in the assay with PC-3 prostate; 50.6% in the assay with SK-MEL-5 melanoma; 65.6% with UACC-62 melanoma. Besides, the growth with LOX IMVI melanoma was 70.9%; in the assay on SK-MEL-28 melanoma, 71.1%.
Turning to `CC[C@@H]1NC(=O)[C@@H]2CCCCN2C(=O)[C@@H]2CCCN2C(=O)[C@@H](NC(=O)[C@H](Cc2cc(F)cc(F)c2)NC(=O)Nc2ccc(C3CC3)cc2F)[C@H](C)OC(=O)[C@@H]2C[C@@H](C)CN2C1=O`, the growth is 20% with DU-145 prostate; 10.4% in the assay on K-562 leukemia; 16.9% with MALME-3M melanoma; -31.2% (active) in the assay on MDA-MB-231 breast; -4.47% (active) in the assay on RXF 393 renal; 22% with SF-268 CNS. Besides, the growth was -10.1% (active) with SF-295 CNS; 24.1% in the assay on SF-539 CNS; 10.7% in the assay on UACC-257 melanoma; 16.8% with M14 melanoma; 4.6% (active) in the assay on HCT-15 colon; 4.98% (active) with HT29 colon. Moreover, the growth with SNB-75 CNS is 10.4%; in the assay on SNB-19 CNS, 15.7%; in the assay with U251 CNS it was 24.5%; in the assay with PC-3 prostate, 12.5%; in the assay with SK-MEL-5 melanoma, -45% (active); in the assay on UACC-62 melanoma it was 7.28% (active). For the same molecule, the growth with LOX IMVI melanoma was 16.4%; with SK-MEL-28 melanoma it was 13.5%.
On to `Nc1ccc(NC(=O)c2ccccc2)c2c1C(=O)c1ccccc1C2=O`, for which the growth is 98.5% in the assay on DU-145 prostate; 105% in the assay on K-562 leukemia; 89.5% in the assay with MALME-3M melanoma; 94.7% in the assay with MDA-MB-231 breast; 106% in the assay on RXF 393 renal; 99.3% with SF-268 CNS. Moreover, the growth in the assay on SF-295 CNS was 105%; in the assay on SF-539 CNS, 103%; in the assay with UACC-257 melanoma it was 88.8%; in the assay with M14 melanoma, 100%; in the assay on HCT-15 colon, 99%; with HT29 colon it was 104%. Further, the growth in the assay on SNB-75 CNS is 76%; in the assay with SNB-19 CNS, 102%; in the assay on U251 CNS it was 105%; in the assay on PC-3 prostate, 87.2%; in the assay on SK-MEL-5 melanoma, 94.2%; in the assay on UACC-62 melanoma, 101%. Besides, the growth with LOX IMVI melanoma was 109%; in the assay on SK-MEL-28 melanoma, 113%.
